# Assay outcomes from PubChem BioAssay.
# Sampled rows, rich in hits. Any-hit rate of the full collection: about 19%.
# IL-1B inflam inh – qHTS for Inhibitors of Inflammasome Signaling: IL-1-beta AlphaLISA Primary Screen | THP-1 LPS/ATP IL-1B secretion, AlphaLISA, 16 h; active compounds read low | activity change, % at 57.5 µM | 4.7% of 360,000 active; in the data active means activity change below about -50%; inconclusive means mostly about -30% to -49%
#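 THP-1 cells pretreated 1 hr with compounds (up to 57.5 uM final), then stimulated with LPS (250 ng/mL final) plus ATP (1.25 mM final); secreted IL-1B measured by AlphaLISA after 16 hr, decreased signal indicating inhibition.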
# TDP1 cell noCPT – qHTS for Inhibitors of human tyrosyl-DNA phosphodiesterase 1 (TDP1): qHTS in cells in absence of CPT | DT40 Tdp1-/- hTDP1 cells, no CPT, ATP luminescence, 48 h | Potency, µM (doses to about 46.2 µM), for the others: at the top dose activity change, negative = growth inhibition, usual class: inhibitors | 15% of 420,000 active; further: potency means the concentration at half of the fitted maximal effect; nearly all actives have a fitted effect of over 55% in size
#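 Luminescent ATP content (CellTiter-Glo) served as the growth readout. Knockout chicken DT40 cells expressing human TDP1 were exposed to compounds without camptothecin for a minimum 48 hr at 37 °C.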
# DT40 TDP1 CPT – qHTS for Inhibitors of human tyrosyl-DNA phosphodiesterase 1 (TDP1): qHTS in cells in presence of CPT; 12% of 420,000 active; AID 686979, 2013; Potency, µM (titrated, usually from 46.2 µM), for inactives: top-dose activity change, negative = growth inhibition, usual class: inhibitors; chicken DT40 Tdp1-/-;hTDP1 cells + 20 nM CPT, ATP luminescence, 48 h; further: potency means the concentration at half of the fitted maximal effect; nearly all actives have a fitted effect of over 55% in size
#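 Chicken DT40 Tdp1-/- cells complemented with human TDP1, 400 cells/well, exposed to compounds plus 20 nM camptothecin for at least 48 h at 37 C; viability read as ATP content by CellTiter-Glo luminescence.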
# HT1080-NT tox – qHTS for induction of synthetic lethality in tumor cells producing 2HG: qHTS for the HT-1080-NT fibrosarcoma cell line | HT-1080-NT fibrosarcoma viability, CellTiter-Glo ATP luminescence, 48 h | Potency, µM (highest dose often 46.1 µM), for inactives: at the top dose activity, negative = less viability, actives largely listed as cytotoxic | 1.6% of 360,000 active | AID 686970, 2013;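 further: NT is the 2HG producing partner of a matched IDH1 knockdown line; potency means the concentration at half of the fitted maximal effect; 0% = DMSO-treated cells and -100% = media-only wells without cells; nearly all actives have a fitted effect of over 55% in size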
#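 Toxicity toward the 2HG-producing NT line was scored as %Activity, normalised to DMSO and no-cell wells, from CellTiter-Glo luminescence after 48 hours' treatment.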
# HT1080 IDH1KD tx – qHTS for induction of synthetic lethality in tumor cells producing 2HG: qHTS for the HT-1080-IDH1KD cell line | HT-1080 IDH1 knockdown viability, ATP luminescence, 48 h | Potency, µM (titrated, usually from 46.1 µM), for the others: at the top dose activity, negative = toxicity, most hits filed as cytotoxic | 2% of 360,000 active;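 further: potency means the concentration at half of the fitted maximal effect; 0% = DMSO wells and -100% = cell-free medium wells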
#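 % activity derives from luminescence (CellTiter-Glo), normalised to DMSO and no-cell wells. HT-1080-IDH1KD cells, 750/well, had 48 h compound exposure at 37 °C.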
# * hit, by the source's call; u = inconclusive; x = no result given; ! = a repeat was not active; [ ] = another dose, or the depositor's remark. Unless noted, the call rests on the fitted dose curve; in most records, active means well fitted curve in the direction sought with a large enough effect; inconclusive means small, poorly fitted or top-dose-only effect, or another doubt; inactive means no such curve, though single readings can be large; an effect the other way counts as inactive or inconclusive. Unless noted, on the % scale 0 is the no-effect control and ±100 the full control effect.
SMILES,IL-1B inflam inh,TDP1 cell noCPT,DT40 TDP1 CPT,HT1080-NT tox,HT1080 IDH1KD tx
CCOc1cc2c(cc1OCC)-n1cccc1C(c1cccc([N+](=O)[O-])c1)NC2 (configuration not stated),-16,18µM*,23µM*,-10%,0%
O=[N+]([O-])c1ccc(N2CCOCC2)c2cccnc12,-11,u,-6%,-9%,-3%
Cc1ccc2c(c1)N(C(=O)CCC(=O)N1CCC3(CC1)OCCO3)CC(C)O2 (configuration not stated),-12,-28%,-9%,0%,8%
O=C(COc1ccccc1)N1CCN(Cc2c[nH]c3ccccc23)CC1,8,8.2µM*,3.7µM*,-10%,-12%
Cc1ccc(CN2C3CCCC2CC(NC(=S)NCc2ccccc2)C3)cc1 (configuration not stated),-65*,u,u,23µM*,u
CC(Cc1ccccc1)NCCn1cnc2c1c(=O)n(C)c(=O)n2C (configuration not stated),x,u,-29%[92.5 µM],x,x
CCCCn1c(O)c(C=NC2CC3CCC2(C)C3(C)C)c(=O)[nH]c1=O (configuration not stated),10,u,u,-28%,-22%
O=C(COc1ccccc1Cl)N1CCN(CCc2ccncc2)CC1,x,-19%,-10%,x,x
Brc1ccccc1CNCCc1ccc2c(c1)OCO2,-13,u,u,-26%,-20%
COC(=O)c1ccc(NC(=O)c2cccn(Cc3ccccc3C)c2=O)cc1,x,11%,-12%,x,x
O=C1NCN(c2ccccc2)C12CCN(C(c1ccccc1)c1nnnn1-c1ccc3c(c1)OCCO3)CC2 (configuration not stated),0,u,u,u,u
CC(C)c1ccc(OCC(=O)N2CCN(CCc3ccncc3)CC2)cc1,x,-23%,-5%,x,x
Cc1ccc(-c2cc(-c3ccc(C)cc3)[n+](-c3ccccc3)c(-c3ccc(C)cc3)c2)cc1,-99*,0.37µM*,0.52µM*,5.2µM*,7.3µM*
Cc1nn(Cc2ccccc2Cl)c(C)c1C(=O)Nc1nnc(C2CC2)s1,0,u,-55%,u,2.5µM*
Oc1ccccc1CN(CCc1ccccc1)Cc1ccccc1,14,-18%,-25%,-16%,-14%
COc1ccc(CNCCc2c(C)[nH]c3ccc(OC(F)(F)F)cc23)c(OC)c1,-95*,1.8µM*,4.6µM*,21µM*,23µM*
Cc1cc(N(CCCl)CCCl)ccc1/C=N/N=C(\N)c1cnccn1,-55*,12µM*,7.3µM*,-2%,-12%
COc1ccc2c(c1)/C(=C/c1cnc[nH]1)C(=O)N2,-111*,1.2µM*,2.6µM*,u,15µM*!
Cc1ccc(NC(=O)CN2C(=O)CN=C(c3ccccc3)c3ccccc32)cc1Cl,x,u,23µM*,x,x
CCOP(=O)(C#CC(C)(C)C)C(O)(c1ccccc1)C(F)(F)F (configuration not stated),26,-26%,-25%,6%,2%[9.24 µM]
Cc1ccc(S(=O)(=O)N2Cc3cc(N4CCOCC4)ccc3-n3nncc3C2)cc1,-13,u,-28%,7%,8%
CN(C)P(=O)(NC(=O)c1cccn1C)N(C)C,-29,-1%,1%,-4%,-2%
NC(=O)CN1C2CCC1CC(NC(=O)C1CC1)C2 (configuration not stated),18,-6%,-1%,8%,13%
Cc1cc(C)c(NC(=O)C2CC3CCC2C3)c(C)c1 (configuration not stated),19,u,4%,6%,5%
COc1ccccc1N1CCN(CCc2c[nH]c3cc4c(cc23)OCO4)CC1,u,18µM*,23µM*,-9%,u
SMILES,IL-1B inflam inh,TDP1 cell noCPT,DT40 TDP1 CPT,HT1080-NT tox,HT1080 IDH1KD tx
O=C1NC(=S)NC(=O)C1c1ccccc1,17,1%,0%,17%,8%
OCC(O)Cc1ccc2c(c1)OCO2 (configuration not stated),x,-18%,-2%,x,x
c1cncc(CNCCN2CCNCC2)c1,4,-3%,1%,-2%,-23%
CCC1(CCC(C)C)C(=O)NC(=O)NC1=O,x,-28%[92.5 µM],u,x,x
COc1cccc2c1C(=O)c1c(O)c3c(c(O)c1C2=O)CC(O)(C(C)=NO)CC3OC1CC(N)C(O)C(C)O1 (configuration not stated),-97*,0.18µM*,0.21µM*,u,10µM*
O=C(Nc1ccc(Oc2ccccc2)cc1)c1ccc(F)c(S(=O)(=O)N2CCN(c3cccc(Cl)c3)CC2)c1,x,3.7µM*,1.8µM*,x,x
O=C(NC1CCCCC1)C1CCN(C(=O)c2ccc(-c3ccccc3)cc2)CC1,0,-26%,u,3%,-3%
O=c1[nH]cnc2nc(-c3ccc(N(CCCl)CCCl)cc3)[nH]c12,-17,u,u,u,0.65µM*
Cc1oc(-c2cccs2)nc1CSCC(=O)N1CCC2(CC1)OCCO2,-10,u,-26%,2%,-3%
Cc1cccc(OC(C)C(=O)NCC2(N(C)C)CCCCC2)c1C (configuration not stated),x,-26%,-24%,x,x
Cc1cccc(NC(=O)CSc2nc3ccccc3c(=O)n2C)c1C,-10,4.1µM*,8.2µM*,1%,-1%
CC(C)(C)CC(C)(C)c1ccc(O)cc1,x,22µM*,14µM*,x,x
CC(=O)OC1CN2CCC1CC2 (configuration not stated),x,-6%,0%,x,x
S=P(NCCNP(=S)(N1CC1)N1CC1)(N1CC1)N1CC1,8,1.3µM*,-59%,-6%,-3%
